Bioassay records as filed in PubChem BioAssay.
In the library only some 2.8% were active in any assay of this set; here they are far more common.
N-glyco inh: N-linked glycosylation inhibition | hit rate 0.23% among 360,000 | reporter increase, % at 12.5 µM | D54 ERlucT glycosylation luciferase reporter, 24 h; percent of 100 nM tunicamycin response;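 active = mean luciferase reporter signal, scaled so untreated is 0 and the glycosylation-blocking control 100, at or above a set limit in every replicate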;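 also: luciferase carries N-glycosylation sites so blocking glycosylation raises the light; 0% = median of neutral control wells and 100% = median of 100 nM tunicamycin wells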
NSD2 HMT inh: blocks human histone methyltransferase NSD2; O96028; NSD2 peptide methylation, AlphaScreen, 120 min; inhibition, % at 12.5 µM; hit rate 0.54% among 310,000; AID 743445; in the data active = inhibition above about 50%
Shn3 inh set2: Schnurri-3 reporter inhibition in Clone20 osteoblasts | Clone20 osteoblast Shn3 3'UTR firefly luciferase, 24 h | inhibition, % at 12.5 µM | hit rate 0.52% among 360,000 | AID 588674;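 active = mean inhibition of at least 75% with every replicate also reaching 75%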;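 also: 0% = median of neutral control wells and 100% = pilot-screen positive control compound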
PAX8 inh HTS: lowers PAX8-driven luciferase in RMG-I cells | RMG-I TPO-luciferase reporter, SteadyGlo, 24 h | inhibition, % at 12.6 µM | hit rate 1.2% among 360,000;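 active = mean replicate inhibition at least 60% with every replicate also reaching 60%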;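 also: luciferase light reporting Pax8 driven TPO promoter activity; plate controls were median of neutral control wells for no effect and mitoxantrone controls for full effect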
EBV LMP1 NFkB: Epstein-Barr LMP1 NF-kappaB reporter inhibition | LMP1-induced NF-kappaB luciferase reporter cells, luminescence | inhibition, % at 12.5 µM | hit rate 0.69% among 350,000 | AID 504558; in the data active = inhibition above about 41%;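 also: 0% = neutral control wells and 100% = reference inhibitor control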
Env fusion inh: inhibitors of HIV Env-mediated cell fusion. HeLa-JRFL Env/CEM21 cell fusion, luciferase. inhibition, % at 12.3 µM. hit rate 1.1% among 360,000. AID 651610;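 active = mean replicate inhibition score of at least 50 and every replicate individually at or above 50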;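 also: 0% = plate neutral controls and 100% = maraviroc near 300 nM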
* = called active by the depositor; . = no result given; [ ] = remark or other dose.

SMILES	N-glyco inh	NSD2 HMT inh	Shn3 inh set2	PAX8 inh HTS	EBV LMP1 NFkB	Env fusion inh
CCOc1ccc(Br)cc1C1=NN(C(C)=O)C(c2ccc([N+](=O)[O-])s2)O1 (stereo not given)	35.9*	2.0	72.5	23.8	-20.5	-27.6
C=CCN1C(=O)/C(=C/c2ccc(OC(C)=O)c(OCC)c2[N+](=O)[O-])SC1=S	-16.4	13.0	-22.1	99.6*	4.6	32.4
CCOc1cccc2sc(NC(=O)CCS(=O)(=O)c3ccccc3)nc12	-15.7	-2.3	11.9	86.6*	9.3	-16.8
COc1ccc(CN(C)C[C@@H]2OCCCC[C@H](C)Oc3ccc(NC(=O)Nc4ccc(OC)cc4)cc3C(=O)N([C@@H](C)CO)C[C@@H]2C)cc1	.	.	.	-7.2	.	64.4*[16.7 µM]
COc1cc(C2c3[nH]c4ccccc4c3CC3COC(=O)N32)cc(OC)c1O (stereo not given)	35.9*	2.4	2.1	.	-3.5	-108.1
O=C1C(C=NCc2cccnc2)=C(O)c2ccccc21	-4.6	0.1	-54.6	.	62.0*	.
O=C(N[C@H]1CC[C@H](CCNS(=O)(=O)c2ccc(F)cc2)O[C@H]1CO)c1ccccn1	.	.	.	-4.3	.	-20.6[16.7 µM]
COc1ccc(NC(=O)N(C)C[C@@H]2OCCCC[C@@H](C)Oc3ccc(N(C)C)cc3C(=O)N([C@H](C)CO)C[C@H]2C)cc1	.	.	.	7.4	.	-20.1[16.7 µM]
O=C(C[C@H]1CC[C@@H]2[C@H](COC[C@H](O)CN2C(=O)c2cccnc2)O1)NC1Cc2ccccc2C1	.	.	.	-9.9	.	-8.0[16.7 µM]
O=C(Nc1cc(F)ccc1F)N1CCCCN2[C@@H](CO)[C@@H](c3ccc(-c4cncnc4)cc3)[C@@H]2C1	.	.	.	-13.0	.	.
CC1=CN2C(=N)/C(=C/c3ccco3)C(=O)N=C2S1	-11.7	19.0	-117.1	-81.7	-35.4	-130.0
CCC(=O)N1CCN(c2ccc(Cl)cc2NC(=O)c2ccc([N+](=O)[O-])o2)CC1	8.0	0.7	-30.0	27.2	-22.8	41.9
CCOC(=O)C(=O)Nc1nc(-c2ccc3c(c2)CCN3C(=O)C2CC2)c(C)s1	0.4	-1.8	-12.2	11.6	-0.7	-5.3
C[C@H]1CN([C@@H](C)CO)C(=O)Cc2cc(NS(=O)(=O)c3cccs3)ccc2O[C@@H]1CN(C)C(=O)Nc1ccccc1	.	.	.	-25.7	.	3.5[16.7 µM]
COc1ccc2c3c(n(C)c2c1)[C@@H](CO)N(C(=O)C1CCC1)CC31CCN(Cc2cccc(F)c2)CC1	.	.	.	35.2	.	.
CC=Cc1ccc2n(c1=O)C[C@H]1[C@H](CO)[C@@H](C(=O)NCC(F)(F)F)N(CCc3ccccc3)[C@@H]21 (mixture of isomers)	.	.	.	-10.8	.	.
CCN(CC)c1ccc2c(c1)oc(=O)c1c(Cl)cc(=O)oc12	21.0	.	96.3*	.	-11.9	.
Cc1cccc(C2(c3cccc(C)c3)CC2C(=O)Nc2ccc([N+](=O)[O-])cc2O)c1 (stereo not given)	-14.5	-1.1	73.3	94.7*	39.1	75.1*
O=C(c1ccc(COc2ccccc2Cl)o1)N1CCCC1	-2.0	10.4	-19.8	.	46.6*	.
O=C(NCC(F)(F)F)[C@@H]1c2ccccc2C(=O)N(CC23CC4CC(CC(C4)C2)C3)[C@H]1c1ccc(CO)cc1	.	.	.	15.4	.	74.2*[16.7 µM]
NC(=O)NCC#Cc1ccc2c(c1)[C@]1(C(=O)N2)[C@H](c2ccccc2OCCO)N2[C@H](c3ccccc3)[C@H](c3ccccc3)OC(=O)[C@H]2[C@@H]1C(=O)N1CCN(c2ncccn2)CC1	.	.	.	-4.4	.	-4.2[16.7 µM]
O=C([C@@H]1[C@@H](CO)[C@@H]2Cn3c(ccc(/C=C/c4ccccc4)c3=O)[C@@H]2N1CC1CC1)N1CCCCC1	.	.	.	37.8	.	.
C=C1CCC2C(C)(C)[C@H](O)CC[C@@]2(C)[C@@H]1COc1cc(=O)oc2ccccc12 (stereo not given in full)	-1.6	.	-11.7	.	2.4	.
C=C(C(=O)c1ccccc1)C(c1ccccc1)C(C)C(=O)c1ccccc1 (stereo not given)	9.6	1.3	-3.8	53.3	-45.3	-16.0
OCCCn1c(CCNc2nc(-c3ccc(F)cc3)cs2)nc2cc(C(F)(F)F)ccc21	8.6	.	24.4	19.9	10.2	71.5*
SMILES	N-glyco inh	NSD2 HMT inh	Shn3 inh set2	PAX8 inh HTS	EBV LMP1 NFkB	Env fusion inh
CCc1cc(-c2n[nH]c(C)c2-c2nc3ccccc3n2C)c(O)cc1O	5.3	-0.8	17.8	119.8*	4.6	10.1
CC(C)c1cn(CC[C@@H]2CC[C@H](NC(=O)Nc3cc(Cl)cc(Cl)c3)[C@@H](CO)O2)nn1	.	.	.	2.9	.	9.9[16.7 µM]
Cc1noc(C)c1NC(=O)N(C)C[C@H]1Oc2ccc(NC(=O)Cc3cn(C)c4ccccc34)cc2CC(=O)N([C@@H](C)CO)C[C@@H]1C	.	.	.	5.9	.	2.8[16.7 µM]
COc1ccc(S(=O)(=O)Nc2ccc3c(c2)C(=O)N([C@@H](C)CO)C[C@@H](C)[C@@H](CN(C)S(=O)(=O)c2ccc(F)cc2)OCCCC[C@H](C)O3)cc1	.	.	.	-11.5	.	-6.4[16.7 µM]
CCN(CC)S(=O)(=O)c1ccc(OC)c(NC(=O)c2cc([N+](=O)[O-])ccc2N2CCOCC2)c1	-1.3	0.0	7.4	-3.2	1.6	66.5*
O=C1/C(=C/c2ccccn2)COc2ccccc21	0.6	-0.9	10.2	10.3	13.8	-5.5
O=C1CCC2S/C(=C/Nc3ccc(C(F)(F)F)cc3)C(=O)N12 (stereo not given)	-1.6	2.0	56.6	71.9*	51.3*	52.1
COCC(=O)Nc1ccc2c(c1)OC[C@@H](C)N(Cc1cccnc1)C[C@H](C)[C@@H](OC)CN(C)C2=O	.	.	.	-11.5	.	-0.1[16.7 µM]
CC=Cc1ccc2n(c1=O)C[C@H]1[C@H](CO)[C@@H](C(=O)N3CCC(Cc4ccccc4)CC3)N(C)[C@@H]21 (mixture of isomers)	.	.	.	.	.	1.5[16.7 µM]
C[C@H](CO)N1C[C@H](C)[C@@H](CN(C)C(=O)c2ccncc2)OCCCC[C@H](C)Oc2ccc(NS(=O)(=O)c3ccccc3)cc2C1=O	.	.	.	-5.2	.	-14.3[16.7 µM]
CCc1ccc(OC)c(S(=O)(=O)Nc2ccccc2C)c1	-2.2	1.9	1.8	.	-9.0	.
Cc1cc(/C=C2\Sc3ccccc3N2C)cc(C)[n+]1CC1CCCO1 (stereo not given)	37.5*	-11.9	89.1*	77.9*	18.7	14.6
O=C(CCS(=O)(=O)c1ccccc1)Nc1nc(-c2ccccn2)cs1	-11.8	.	29.1	73.2*	0.9	13.8
CS(=O)(=O)Nc1ccc2c(c1)[C@@H]1C[C@@H](CC(=O)NCc3ccc(Oc4ccccc4)cc3)O[C@H](CO)[C@@H]1O2	.	.	.	31.2	.	-19.0[16.7 µM]
O=C(C[C@H]1C[C@@H]2c3cc(NS(=O)(=O)c4ccc(F)cc4)ccc3O[C@@H]2[C@H](CO)O1)NCc1ccccc1F	.	.	.	15.0	.	51.4[16.7 µM]
Cc1sc(NC(=O)c2ccco2)nc1-c1ccc2c(c1)CC(C)N2C(=O)C1CC1 (stereo not given)	4.8	.	63.1	.	42.8*	.
CCC1CCCCN1S(=O)(=O)c1ccc(NC(=O)c2nc(S(C)(=O)=O)ncc2Cl)cc1 (stereo not given)	-23.8	1.8	96.5*	104.1*	4.0	-0.1
Cc1ccc(-c2nc3cc(C)c(Br)c(C)n3c2Cc2ccccc2)cc1	-4.5	.	-15.9	17.7	.	.
